In PubChem BioAssay (NCI):
Compounds without any hit were thinned out: in the full panel of roughly 79,000, 15% have a hit. A number with no mark means an inactive call. Calls of active or inactive are those of the source. Cut-off read from the data, not from the text of the source: active = growth inhibition above about 70%; inactive = the rest.

Legend:
[1] = NCI Yeast Anticancer Drug Screen. Data for the rad50 strain (AID 155);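 note: 0% = growth of vehicle-only cultures of the same strain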; conditions: S. cerevisiae rad50 strain growth inhibition, hits give high values
Outline: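 Inhibition values express reduced yeast growth in compound-treated cultures relative to vehicle-treated controls.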

[2] = NCI Yeast Anticancer Drug Screen. Data for the mec2-1 strain (AID 157); conditions: S. cerevisiae mec2-1 strain, hits give high values
Outline: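 Each compound was tested on mec2-1 yeast, a strain altered in DNA damage repair or cell cycle control. Growth inhibition is reported relative to vehicle.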

[3] = NCI Yeast Anticancer Drug Screen. Data for the sgs1 mgt1 strain (AID 161);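 note: 0% = growth of cultures given vehicle only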; conditions: S. cerevisiae sgs1 mgt1 strain, hits give high values
Outline: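 Inhibition of yeast growth, normalised to vehicle-treated controls, is reported for a strain bearing genetic alterations in DNA damage repair.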

[4] = NCI Yeast Anticancer Drug Screen. Data for the cln2 rad14 strain (AID 165);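 note: 0% = growth equal to vehicle treated cultures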; conditions: S. cerevisiae cln2 rad14 strain, hits give high values
Outline: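 Test compounds were added to cln2 rad14 yeast cultures; inhibition of growth was then determined by comparison with vehicle treatment.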

[5] = NCI Yeast Anticancer Drug Screen. Data for the bub3 strain (AID 167); conditions: S. cerevisiae bub3 mutant strain, hits give high values
Outline: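 Steps: expose the mutant yeast strain to compound; grow alongside vehicle-treated cultures; measure growth; express inhibition against the vehicle cultures.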

[6] = NCI Yeast Anticancer Drug Screen. Data for the mlh1 rad18 strain (AID 175); conditions: S. cerevisiae mlh1 rad18 strain growth inhibition, hits give high values
Outline: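 Inhibition values reflect reduced growth of mutant yeast versus vehicle-treated controls following compound exposure; the mutations affect DNA damage repair.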

[7] = at 5.0 µM (retest, dose inferred, filed as 0.5)
[8] = at 50.0 µM (retest, dose inferred, filed as 5.0)

Row | Structure (SMILES) | growth inhibition [1, 7] | growth inhibition [1, 8] | growth inhibition ([1]; at 50.0 µM) | growth inhibition [2, 7] | growth inhibition [2, 8] | growth inhibition ([2]; at 50.0 µM) | growth inhibition [3, 7] | growth inhibition [3, 8] | growth inhibition ([3]; at 50.0 µM) | growth inhibition [4, 7] | growth inhibition [4, 8] | growth inhibition ([4]; at 50.0 µM) | growth inhibition [5, 7] | growth inhibition [5, 8] | growth inhibition ([5]; at 50.0 µM) | growth inhibition [6, 7] | growth inhibition [6, 8] | growth inhibition ([6]; at 50.0 µM)
1 | CC(=O)Nc1ccc(/C=N\NC(=O)c2ccco2)cc1 | -5% | 4% | -7.6% | -10% | -7% | -2.6% | -4% | 5% | -1.1% | -13% | 1% | -3.1% | -8% | -12% | -8.45% | -2% | -12% | 0.4%
2 | N[C@@H]1CCCC[C@@H]1N.O=C([O-])CN(CP(=O)([O-])[O-])CP(=O)([O-])[O-].[Pt+2] | -1% | 89% (active) | 99.5% (active) | 6% | 75% (active) | 99.7% (active) | 8% | 88% (active) | 99.5% (active) | 3% | 67% | 98.3% (active) | 5% | 89% (active) | 99.3% (active) | -1% | 77% (active) | 99.5% (active)
3 | CCOC(=O)C1SC(=Nc2cccc(Cl)c2C)N=C1C (configuration not stated) | 22% | 83% (active) | 85.3% (active) | 24% | 72% (active) | 88.1% (active) | 23% | 91% (active) | 82% (active) | 27% | 73% (active) | 86% (active) | 34% | 88% (active) | 89.4% (active) | 38% | 91% (active) | 86.2% (active)
4 | CCOC(=O)/C(=C\c1ccc([N+](=O)[O-])cc1)C(C)=O | 46% | 99% (active) | 92.8% (active) | 39% | 99% (active) | 94.7% (active) | 25% | 98% (active) | 92.5% (active) | 17% | 98% (active) | 87.1% (active) | 40% | 99% (active) | 92.4% (active) | 30% | 99% (active) | 91.8% (active)
5 | O=C(O)CCC12CCCCC1=NC1(CCCCC1)NC2=O (configuration not stated) | 2% | 6% | 10.6% | -2% | -1% | 44.6% | 3% | 4% | 72.7% (active) | 4% | 3% | 18.1% | 1% | 2% | 67% | 1% | 7% | 55.6%
6 | COC1C(=[N+]=[N-])C(=O)NC(=O)N1C1OC(COC(c2ccccc2)(c2ccccc2)c2ccccc2)C(O)C1O (configuration not stated) | 63% | 63% | 69.5% | 10% | 10% | 80.7% (active) | 18% | 18% | 66.8% | 14% | 14% | 77.2% (active) | 13% | 13% | 60.2% | 15% | 15% | 66.6%
7 | COc1ccc2c(c1)O[C@H]1c3ccc(O)cc3OC[C@@H]21 | 1% | 35% | 72.7% (active) | 8% | 36% | 69.5% | -2% | 41% | 68% | 3% | 16% | 50.3% | 5% | 41% | 74.2% (active) | 1% | 53% | 84% (active)
8 | O=C(Nc1ccc(C(=O)Nc2ccc3c(O)cc(S(=O)(=O)O)cc3c2)cc1)c1ccccc1 | 0% | -2% | 25.8% | 2% | 34% | -5.7% | 2% | 21% | 25.8% | 1% | -13% | 1.4% | 0% | -6% | 1.15% | 19% | 6% | 47%
9 | O=C1C2C3C=CC(C2C(=O)N1CN1CCOCC1)C1C2C(=O)N(CN4CCOCC4)C(=O)C2C31 (configuration not stated) | -6% | -10% | 1.85% | 11% | 3% | 10.2% | -4% | -25% | -1.35% | -26% | -7% | 39% | 1% | -9% | -17.8% | -31% | -12% | 0.8%
10 | CCCCCCCCCCCCCCC/C([O-])=N/[N+](C)(C)CC(C)O (configuration not stated) | 98% (active) | 98% (active) | 90.9% (active) | 99% (active) | 98% (active) | 91.2% (active) | 99% (active) | 99% (active) | 92% (active) | 99% (active) | 98% (active) | 88.2% (active) | 99% (active) | 98% (active) | 91.5% (active) | 98% (active) | 97% (active) | 89.9% (active)
11 | O=C1OC(CC(=O)c2ccccc2Cl)C(Cl)=C1Cl (configuration not stated) | 6% | 33% | 38.1% | 7% | 35% | 12.6% | 39% | 52% | 58.9% | 16% | 30% | 46.6% | 1% | 37% | -0.55% | 23% | 62% | 65.7%
12 | CCS/C(SC)=C(/c1ccccc1)[P+](c1ccccc1)(c1ccccc1)c1ccccc1 | 98% (active) | 99% (active) | 90.6% (active) | 99% (active) | 100% (active) | 94.3% (active) | 99% (active) | 99% (active) | 91.6% (active) | 98% (active) | 99% (active) | 91.5% (active) | 99% (active) | 100% (active) | 91% (active) | 98% (active) | 99% (active) | 91.8% (active)
13 | O=C1Oc2cc3c(c4cccc1c24)OCN(c1ccccc1)C3 | -22% | 25% | 62.5% | -24% | 19% | 49.9% | -11% | 18% | 78.2% (active) | -15% | 15% | 35% | -17% | 25% | 49% | -5% | 49% | 58%
14 | O=C(O)CCCCCCCCC(=O)CCl | 9% | 97% (active) | 98.8% (active) | 23% | 99% (active) | 99.5% (active) | 29% | 98% (active) | 99% (active) | 14% | 98% (active) | 97.5% (active) | 48% | 98% (active) | 99.5% (active) | 38% | 98% (active) | 99.2% (active)
15 | c1ccc(N=Nc2ccc3ccccc3c2)cc1 | 5% | 9% | 16.1% | 16% | 10% | 11.8% | 6% | 6% | 3.65% | 1% | 4% | -5.6% | 3% | 17% | 83% (active) | 8% | 10% | 21.8%
16 | C#CC(C)(C)OC(C)=O | -2% | 26% | 69.9% | 0% | 0% | 19.2% | -1% | 5% | 69.5% | 2% | 0% | 5.75% | 1% | 4% | 35.6% | -1% | 4% | 76.6% (active)
17 | COC(=O)C1(Cc2ccccc2)Cc2c(C)ccc(C)c2C1=O (configuration not stated) | -4% | 12% | 43.1% | -3% | 16% | 19.2% | 13% | 42% | 61.6% | -1% | 2% | 39.2% | 28% | 62% | 64.2% | -2% | 13% | 70.2% (active)
18 | N#CN=[N+]([O-])c1ccc(C(=O)O)cc1 | 80% (active) | 89% (active) | 91.5% (active) | 87% (active) | 93% (active) | 93.8% (active) | 96% (active) | 91% (active) | 91.3% (active) | 99% (active) | 84% (active) | 91.6% (active) | 96% (active) | 87% (active) | 91.5% (active) | 96% (active) | 89% (active) | 90.9% (active)
19 | CC(C)COC(=O)c1ccc(NC(=O)CCl)cc1 | 0% | 93% (active) | 62.1% | -1% | 94% (active) | 29.9% | 2% | 95% (active) | 62.3% | -7% | 95% (active) | 16.1% | 0% | 93% (active) | 10% | 3% | 92% (active) | 67.8%
